Target: Solute carrier family 2, facilitated glucose transporter member 1 (Homo sapiens) (UniProt P11166)
Assay: ST_JUDE_LEISH: Cytotoxicity at 2uM final concentration against transgenic Leishmania Mexicana promastigotes LmGLUT1 that are glucose transport deficient and complemented with the human glucose transporter GLUT1. Activity is measured by DNA content using SYBR green in vitro
Format: functional

Chain of Solute carrier family 2, facilitated glucose transporter member 1 (Homo sapiens) (P11166 whole entry): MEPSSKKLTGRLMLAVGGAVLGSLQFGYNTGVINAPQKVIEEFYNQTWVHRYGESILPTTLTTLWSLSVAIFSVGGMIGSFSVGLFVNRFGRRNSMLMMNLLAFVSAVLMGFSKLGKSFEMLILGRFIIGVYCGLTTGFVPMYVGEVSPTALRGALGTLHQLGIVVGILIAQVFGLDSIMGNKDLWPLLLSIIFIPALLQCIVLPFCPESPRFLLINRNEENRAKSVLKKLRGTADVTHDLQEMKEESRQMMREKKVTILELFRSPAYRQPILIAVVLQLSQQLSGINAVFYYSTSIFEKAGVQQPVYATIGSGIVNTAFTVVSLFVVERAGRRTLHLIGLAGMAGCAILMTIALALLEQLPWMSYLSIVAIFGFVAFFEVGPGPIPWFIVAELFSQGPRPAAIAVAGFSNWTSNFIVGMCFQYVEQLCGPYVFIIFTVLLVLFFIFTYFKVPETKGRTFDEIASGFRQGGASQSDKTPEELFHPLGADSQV

| Structure (SMILES) | inhibition [%] |
| --- | --- |
| COc1cc(Cc2cnc(N)nc2N)cc(OC)c1OCCNC(=O)[C@@H](N)CCC(=O)O | -0.69 |
| COC(=O)c1ccc(OCC(C)NCC(O)c2cccc(C(F)(F)F)c2)cc1 (stereo not given) | 10.7 |
| O=C(Nc1ccc(-c2cccc(-c3nc4cc(C(F)(F)F)ccc4[nH]3)c2)cc1)Nc1ccc(F)c(F)c1F | 0.81 |
| CCc1cc(NC2CCN(C)CC2)nc(Nc2ccc(C)cc2)n1 | 7.94 |
| CCc1c(CCNCCCCCCNCCc2ccc(Br)cc2)ccc(OC)c1OC | 36.3 |
| CS(=O)(=O)c1ccc(CNCc2cccc(-c3cccc(-c4nc5cc(C(F)(F)F)ccc5[nH]4)c3)c2)cc1 | 5.54 |
| CCCc1cc(=O)[nH]c(-n2nc(C)cc2NC(=O)c2cc3ccccc3o2)n1 | 12.6 |
| Clc1cc(Nc2ncnc3cc(C#C[C@H]4CCCN4)sc23)cc2nc(Cc3ccccc3)[nH]c12 | 1.94 |
| CCNc1cc(C(=O)N[C@@H](Cc2ccccc2)[C@H](O)CNC(C)(C)CCCC(C)C)cc(N2CCCC2=O)c1 | 2.43 |
| CCc1cccc2sc(N3CCN(C(=O)c4ccc([N+](=O)[O-])o4)CC3)nc12 | 71.2 |
| Cc1ccc(-c2cc(C(=O)Nc3ccc(S(=O)(=O)N(C)Cc4ccccc4)cc3)[nH]n2)c(O)c1 | 0.95 |
| c1cc(C2=NC3CCCCC3N2)ccc1OCCCCCOc1ccc(C2=NC3CCCCC3N2)cc1 (stereo not given) | 2.83 |
| COc1cccc(C=NNc2cc(C)nc3c(OC)cccc23)c1 | 3.12 |
| CCN(CC)S(=O)(=O)n1ncc2c3c(N)nc(N)nc3ccc21 | -2.64 |
| O=C(Nc1ccccc1)N1CCOC(CCN2CCC(F)(F)CC2)(c2ccc(Cl)c(Cl)c2)C1 (stereo not given) | 2.76 |
| COc1ccc(C2CC(c3ccccc3O)=NN2C(=O)c2ccco2)cc1OC (stereo not given) | 0.86 |
| COc1cccc2c(NN=Cc3ccccc3F)ccnc12 | 7.43 |
| O=C(NCCCCN1CCC(c2ccc3c(c2OCC2COCO2)CCCC3)CC1)c1ccc(-c2ccc(C(F)(F)F)cc2)cc1 (stereo not given) | -0.33 |
| CNc1nc(Nc2ccccc2C)nc2ccccc12 | 33.8 |
| COc1ccc(-c2ccc(CNC(=O)c3ccc(Cl)cc3)c(F)c2)cc1CN1CCCN(C)CC1 | 3.27 |

| Structure (SMILES) | inhibition [%] |
| --- | --- |
| O=C(Nc1ccc(-c2cccc(CN3CCC(O)CC3)c2)cc1)c1cccc(Cl)c1 | 24.1 |
| CN1CCN(CC(=O)Nc2cccc(-c3cccc(-c4nc5ccccc5[nH]4)c3)c2)CC1 | -0.57 |
| N#Cc1ccc(NC2(C(=O)N3CCN(c4cccc(Cl)c4)CC3)CC2)c2ccccc12 | 2.79 |
| O=C(Nc1ccc(OC2CCN(Cc3ccc(F)cc3)CC2)c(Cl)c1)c1ccccc1 | -3.58 |
| COc1ccc(CN2CCC2=O)c(OC)c1 | 4.12 |
| O=C(N[C@H]1CCN(Cc2ccc(OCCN3CCNCC3)c3ccccc23)C1)c1ccc(Cl)c(Cl)c1 | 1.1 |
| COc1ccc2c(N/N=C/c3ccccc3[N+](=O)[O-])cc(C)nc2c1 | 3.18 |
| CCN(CC)C(=O)C1CCN(C(C(=O)N2CCN(CC(=O)N3CCCC3)CC2)c2cc3ccccc3o2)CC1 (stereo not given) | 2.21 |
| N=C1c2ccccc2CN1CC(=O)c1ccc(Cl)c(Cl)c1 | 0.66 |
| Cc1nc(-c2cccc(NCc3ccccc3)c2)[nH]c1C | 6.94 |
| CC(C)[C@H](NC(=O)c1ccc(O)c(-c2cccc(C(F)(F)F)c2)c1)C(=O)NCCN1CCCCC1 | -0.28 |
| CC(C)N1CCC(N(Cc2ccc(-c3ccc(Cl)cc3)cc2)C(=O)Cn2c(CCc3cccc(F)c3F)nc(=O)c3ccccc32)CC1 | 6.02 |
| CC(C)C(C(=O)Nc1ccc(S(=O)(=O)N(C)C)cc1)c1ccc(Cl)cc1 (stereo not given) | -2.78 |
| CC(C)CCN1CCCN(Cc2ccc(C(=O)NCc3ccc(Cl)cc3)cc2)CC1 | 2.09 |
| CC=Cc1cc(Cc2c[nH]c(=N)[nH]c2=N)cc(CCC)c1OC | 10.8 |
| CCCc1cc(C(=O)N[C@@H](Cc2ccccc2)[C@H](O)CNC(C)(C)c2cccc(OC)c2)c(F)c(N2CCCC2=O)c1 | 9.67 |
| CC(=O)Oc1c(Cl)c(C)nc(C)c1-c1ccc(Oc2ccc(OC(F)(F)F)cc2)cc1 | 3.62 |
| COc1ccc(CNC2Cc3ccccc3C2)cc1-c1ccc(S(=O)(=O)NCCN2CCCC2)c(F)c1 | 28.3 |
| COc1ccccc1CCNc1nccc(N[C@@H](Cc2ccccc2)C(=O)NCc2cccs2)n1 | 1.78 |
| CC[C@H](C)CNC(=O)c1cccc(-c2cccc(CNCC3CNCCCO3)c2)n1 (stereo not given in full) | -0.08 |

From ChEMBL document CHEMBL3433997, “St. Jude Leishmania screening dataset” (2016)
